This excerpt belongs to a sample that is enriched for hits.
NS1 inh: blocks influenza NS1 protein function; Potency, µM (highest dose often 46.1 µM); 0.4% of 270,000 active; AID 2326; calls by dose curve; note: actives are rising curves; nearly all actives have a fitted effect of over 50% in size
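Read-out: OD600 growth recovery of NS1-expressing budding yeast. Cells grown overnight at 30C in -URA glucose medium, washed, resuspended and diluted 1:100 in 2% galactose assay medium, pH 6.0. Same strain lacking NS1 served as positive control.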
AmpC detergent: inhibitors of E. coli AmpC beta-lactamase with detergent. 0.041% of 370,000 active. Potency, µM (highest dose often 114 µM), hits mostly inhibitors. AID 485294. AmpC hydrolysis of nitrocefin, absorbance 480 nm, 0.01% Triton; note: nearly all actives have a fitted effect of over 25% in size
Target sequence (P00811 whole entry, looked up): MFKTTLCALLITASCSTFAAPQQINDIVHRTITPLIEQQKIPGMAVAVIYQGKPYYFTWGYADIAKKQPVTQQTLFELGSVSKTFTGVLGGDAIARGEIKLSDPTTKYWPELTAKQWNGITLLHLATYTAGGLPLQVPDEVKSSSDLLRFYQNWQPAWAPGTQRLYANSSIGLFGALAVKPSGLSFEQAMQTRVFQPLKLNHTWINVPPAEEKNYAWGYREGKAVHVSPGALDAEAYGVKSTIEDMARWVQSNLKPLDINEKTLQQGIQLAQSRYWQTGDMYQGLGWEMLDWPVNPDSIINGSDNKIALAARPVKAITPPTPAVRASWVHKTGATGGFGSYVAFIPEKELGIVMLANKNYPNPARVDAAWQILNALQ
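20 mM phosphate pH 7.0 + 0.01% (detergent screen) or 0.0001% Triton X-100; 5.3 nM AmpC reagent; cpd preinc 15 min RT; nitrocefin (800 uM stock) to start; A480 q20 s × 4 min; Activity was normalised to no-enzyme and no-compound control wells.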
Shiga inhibitor: inhibitors of Shiga toxin in Vero cells; Vero cells, Shiga toxin protein synthesis inhibition reporter; inhibition, % at 38.7 µM; 9.2% of 290,000 active; in the data active = inhibition mostly above about 28%, no sharp cut-off; inactive = mostly below about 43%
AmpC no deterg: inhibitors of E. coli AmpC beta-lactamase without detergent; P00811; AmpC nitrocefin hydrolysis, absorbance 480 nm, 0.0001% Triton; Potency, µM (highest dose often 57.1 µM), usual class: inhibitors; 0.52% of 330,000 active; AID 485341; note: nearly all actives have a fitted effect of over 20% in size
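20 mM phosphate pH 7.0 + 0.01% (detergent screen) or 0.0001% Triton X-100; 5.3 nM AmpC reagent; cpd preinc 15 min RT; nitrocefin (800 uM stock) to start; A480 q20 s × 4 min; Activity was normalised to no-enzyme and no-compound control wells.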
CHX counter: counter-screen hit for Shiga toxin inhibitors, cycloheximide | cell reporter, cycloheximide protein synthesis inhibition counterscreen | max response, % | 12% of 300,000 active | AID 2314; in the data active = max response mostly above about 13%, no sharp cut-off; inactive = mostly below about 14%; note: read at 38.3 µM for the half of the compounds with a filed dose
A number is an active result; 0 = inactive; ? = inconclusive; - = not tested or not shown. Unless noted, calls come from the whole dose curve; as a rule, active = well fitted curve in the direction sought with a large enough effect; inconclusive = small, poorly fitted or top-dose-only effect, or another doubt; inactive = no such curve, though single readings can be large; an effect the other way counts as inactive or inconclusive.

SMILES | NS1 inh | AmpC detergent | Shiga inhibitor | AmpC no deterg | CHX counter
CCC(C)N(NC(C)=O)c1nc(Cl)nc(NC(C)(C)C)n1 (stereo not drawn) | 0 | 0 | 0 | 0 | 0
COc1ccc(NC(=O)CS(=O)CC(=O)Nc2ccc(-n3cnnn3)c(C)c2)cc1 (stereo not drawn) | 0 | 0 | 0 | 0 | 0
COc1cc(OC)cc(C(=O)Oc2ccc(/C=N/Nc3nc4ccccc4s3)cc2OC)c1 | 0 | 0 | 124 | 0 | 48
C=CCN(CC=C)C(=O)c1ccc(OC2CCN(S(=O)(=O)N(C)C)CC2)cc1 | 0 | 0 | 87.2 | 0 | 53.4
O=C(CSc1nc2ccccc2s1)N/N=C/c1ccc(C(=O)O)cc1 | - | 0 | 0 | 0 | 0
Cc1ccc(SCCC(=O)NCC2CCCO2)cc1 (stereo not drawn) | 0 | 0 | 0 | 0 | 13
O=C(Nc1ccccc1)N1CCN(c2nc3ccccc3s2)CC1 | 0 | ? | 0 | 0 | 27
O=c1c2ccccc2nc2n1CCCS2 | 0 | 0 | 0 | 0 | 0
COc1cccc(/C=N/NC(=O)C(=O)N/N=C/c2cccc(OC)c2O)c1O | 0 | ? | 0 | 0 | 0
CCc1ccccc1NC(=O)N1CCCn2nc(C)cc21 | - | 0 | - | - | -
NNC(=O)c1cccc(S(=O)(=O)Nc2cccc(C(F)(F)F)c2)c1 | 0 | 0 | 0 | 0 | 0
COc1ccc(NC(=O)c2ccccn2)cc1 | 0 | 0 | 0 | 0 | 0
O=C(c1ccc2c(c1)N(Cc1c(F)cccc1Cl)C(=O)c1ccccc1S2)N1CCOCC1 | - | 0 | - | - | -
COc1ccc(OC)c(CCNC(=O)c2c3c(nc4ccccc24)C(=O)N(C2CCCCC2)C3)c1 | - | 0 | - | - | -
Cc1cc[n+](Cc2ccccc2)c(N)c1 | - | ? | - | 0 | -
Cc1nc(N2CCCC2)ncc1C(=O)NCc1ccc(Cl)cc1 | - | 0 | - | - | -
CCN1CCN(Cc2ccc(NC(=O)Nc3ccc(OC)cc3)cc2)CC1 | 0 | ? | 42 | 0 | 21
CCc1ccc(NC(=O)[C@H](Cc2c[nH]c3ccccc23)NC(=O)[C@@H]2Cc3ccccc3CN2)cc1 | 0 | 0 | 28.3 | 0 | 0
CC(C)(C)c1ccc(C(=O)N2CCCC2)s1 | 0 | 0 | 51.3 | 0 | 26.3
CC(=O)c1c(C)nc(Nc2nc3ccccc3s2)nc1C | 0 | 0 | 98 | 0 | 68
COc1ccc(C(=O)NCCSc2ccccn2)cc1 | 0 | ? | 53 | 0 | 32
CS(=O)(=O)Nc1ccc(-c2cn3c(n2)SCC3)cc1 | 0 | 0 | 0 | 0 | 0
O=C1Nc2ccccc2S/C1=C\C(=O)N1CCCC1 | - | 0 | 72 | 0 | 27
COc1ccc(-c2nc3n(c2C)CCC3)cc1 | 0 | 0 | 70.6 | 0 | 26.9
COc1ccccc1CCNC(=O)NC1CCCCC1 | 0 | 0 | 0 | 0 | 17.7
SMILES | NS1 inh | AmpC detergent | Shiga inhibitor | AmpC no deterg | CHX counter
CCC1CN(C(=O)C2CCN(S(=O)(=O)c3c(C)noc3/C=C/c3ccccc3F)CC2)c2cc(Cl)ccc2O1 (stereo not drawn) | - | 0 | - | - | -
CCCSCCCNC(=O)C1CCCN(c2nn3cc(-c4ccc(OC)cc4)nc3s2)C1 (stereo not drawn) | - | 0 | - | - | -
CC1CCCCC1NC(=O)c1ccc(-n2cncn2)cc1 (stereo not drawn) | - | - | - | 0 | -
CCOCCOC(=O)C1=C(C)Nc2ccc(C)cc2S1 | 0 | 0 | 0 | 0 | 22
O=C(Nc1ccc(F)cc1)N1CCN(c2nc3ccccc3s2)CC1 | 0 | 0 | 0 | 0 | 0
Cc1ccc(CNS(=O)(=O)c2cc3[nH]c(=O)c(=O)[nH]c3cc2C)cc1 | - | 0 | - | - | -
O=C(CCCSc1ccccc1)Nc1nc(-c2ccccn2)cs1 | 0 | 0 | 0 | 0 | 0
Cc1ccc(NC(=O)CSCC#N)cc1 | 0 | 0 | 0 | 0 | 0
COC(=O)C1=C(C)N(C)C(C)=C(C(=O)OC)C1c1ccsc1 | 0 | ? | 0 | 0 | 0
O=C(NCCCN1CCCC1=O)c1cccs1 | 0 | ? | 0 | 0 | 0
Cc1ccc(NC(=O)CCN2C(=O)NC(C)(C)C2=O)cc1F | - | ? | - | 0 | -
COc1ccc(-c2nnnn2CCc2ccccc2)cc1 | 0 | 0 | 0 | 0.199µM | 19.0
O=C(NCCO)c1ccc(-c2nnc(Nc3ccc(OC(F)(F)Cl)cc3)c3ccccc23)cc1 | - | 0 | - | - | -
CCOc1ccc(NC(=O)Nc2cccn(Cc3ccccc3)c2=O)cc1 | 0 | 0 | 0 | 0 | 31
Cc1ccc2nc(NC(=O)Cc3cccs3)sc2c1 | 0 | 0 | 125 | 0 | 50
O=C(Nc1ccc2c(c1)OCCO2)C1CCCN(S(=O)(=O)c2cccc3nsnc23)C1 (stereo not drawn) | ? | 0 | 0 | 0 | 24.2
Cc1ccccc1C(=O)Oc1ccc2ccc(O)cc2c1 | 0 | 0 | - | 0 | 58.6
CCc1ccccc1N1CSC2=C(C#N)C(c3ccccc3F)CC(=O)N2C1 (stereo not drawn) | 0.89µM | 0 | 0 | 0 | 0
Cc1occc1C(=O)N/N=C/c1ccc(Br)s1 | 0 | 0 | 63.0 | 0 | 42.3
CC(Cc1ccccc1)C(=O)NCc1nc2ccccc2s1 (stereo not drawn) | 0 | ? | 30 | 0 | 19
COc1cccc2sc(N(Cc3cccnc3)C(=O)c3ccc4c(c3)OCCO4)nc12 | - | 0 | - | - | -
C/C(=N\OC(=O)c1ccc(C)cc1)c1sc(C)nc1C | 0 | 0 | 0 | 0 | 32
O=C1CC(c2ccccc2)=Nc2ccccc2N1 | 0 | 0 | 0 | 0 | 0
CCN(CC)C(=O)Oc1ccc2c(=O)c(-c3ccccc3)coc2c1 | 0 | 0 | 85 | 0 | 50
Cc1cnc(C(=O)Nc2cccc(-c3nnc4n3CCCCC4)c2)cn1 | 0 | 0 | 0 | 0 | 0
SMILES | NS1 inh | AmpC detergent | Shiga inhibitor | AmpC no deterg | CHX counter
Cc1cc2sc3ccccc3c(=O)c2c(C)c1O | 0 | 0 | 84.9 | 0 | 71.0
Cc1cccc(C(=O)Nc2cccc(OC(=O)c3cccc(C)c3)c2)c1 | 0 | 0 | 0 | 0 | 34.1
O=C1CCCC/C1=C\Nc1ccc(C(=O)O)c(O)c1 | 0 | 0 | 62 | 0 | 17
O=C(Nc1nnc(C(F)(F)F)s1)c1ccc(Br)s1 | - | 0 | 54 | 0 | 21
Cc1ccc2c(C)c(C(=O)N(Cc3ccc(F)cc3)C3CCS(=O)(=O)C3)oc2c1 (stereo not drawn) | 0 | 0 | 0 | 0 | 0
C/C(=N/OC(=O)c1ccccc1Br)c1ccc(C)cc1 | 0 | 0 | 139 | 0 | 66
Cc1ccc(F)cc1-c1ccc(C(=O)N=C(N)N)o1 | - | - | 60 | - | 32
Cc1cc(C)c2nc(NC(=O)c3ccc(OCC4CCCO4)cc3)sc2c1 (stereo not drawn) | 0 | 0 | 65 | 0 | 31
C/C(=N/NC(=O)c1cccc(Br)c1)C1CC2CCC1C2 (stereo not drawn) | 0 | 0 | 0 | 0 | 47
CN(C)C(=O)O/N=C(\N)COc1ccc(C(C)(C)C)cc1 | 0 | 0 | 0 | 0 | 30
O=C(O)C1CCCN1 (stereo not drawn) | - | - | 0 | - | 0
C=CCSc1ncc(CO)n1Cc1ccccc1 | 0 | 0 | 0 | 0 | 0
CC1CCC/C(=N/Nc2nc3ccccc3s2)C1 (stereo not drawn) | 0 | 0 | 123 | 0 | 45
Cc1ccc(CCNC(=O)C2CCN(S(=O)(=O)c3c(C)nn(C)c3C)CC2)cc1 | 0 | ? | 0 | 2.51µM | 0
